# Anthrax LT inh = inhibitors of anthrax lethal toxin internalization | Cells, anthrax lethal toxin internalization, FRET ratio (460/530) | Potency, µM (series often up to 40 µM), inactives show at the top dose activity change, negative = inhibition, most hits filed as inhibitors | hit rate 0.67% among 70,000 | AID 912; also: % is scaled to controls: 0 for no effect and ±100 for the full control effect; nearly all actives have a fitted effect of over 50% in size
# AmpC inh det = inhibitors of E. coli AmpC beta-lactamase with detergent; purified AmpC, nitrocefin hydrolysis with detergent; Potency, µM (titrated, usually from 28.7 µM), inactives show at the highest dose activity change, negative = inhibition; P00811; hit rate 0.09% among 71,000; active = well fitted curve in the direction sought with a large enough effect; inconclusive = small, poorly fitted or top-dose-only effect; also: % is scaled to controls: 0 for no effect and ±100 for the full control effect
# Target sequence (P00811 whole entry, looked up): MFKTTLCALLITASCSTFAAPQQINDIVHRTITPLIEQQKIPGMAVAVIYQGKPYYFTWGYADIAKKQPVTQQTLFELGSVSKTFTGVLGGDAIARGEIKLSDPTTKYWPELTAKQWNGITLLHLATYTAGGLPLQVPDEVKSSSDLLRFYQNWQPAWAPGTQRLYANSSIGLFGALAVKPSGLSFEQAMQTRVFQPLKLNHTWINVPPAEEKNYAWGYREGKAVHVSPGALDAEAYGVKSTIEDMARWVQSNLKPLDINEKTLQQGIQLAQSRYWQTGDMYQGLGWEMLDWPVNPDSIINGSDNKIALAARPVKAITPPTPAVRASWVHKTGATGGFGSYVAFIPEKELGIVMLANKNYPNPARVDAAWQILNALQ
#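 E. coli AmpC (5.3 nM) in 20 mM phosphate pH 7.0 with 0.01% Triton X-100, preincubated 15 min RT with compound; nitrocefin (2 uL of 800 uM stock) hydrolysis followed by 480 nm absorbance every 20 s over 4 min.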
# SmPrx2 inh = inhibitors of Schistosoma mansoni peroxiredoxin 2. S. mansoni Prx2 activity coupled to TGR/GSH (TGR is thioredoxin glutathione reductase), NADPH fluorescence loss, qHTS. Potency, µM. hit rate 0.07% among 65,000. AID 448
#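 Enzyme mix: 100 uM NADPH, 25 nM TGR, 700 uM GSH, 50 nM Prx2 in 100 mM phosphate pH 7.4, 10 mM EDTA, 0.01% Tween-20. 15 min RT with compound; NADPH/GSH added, H2O2 starts reaction; NADPH fluorescence read 8 min.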
# AmpC nodet inh = AmpC beta-lactamase inhibition, detergent-free assay; AmpC nitrocefin hydrolysis, absorbance 480 nm, no detergent; hit rate 1.8% among 71,000; Potency, µM (top dose mostly 28.7 µM), inactives show top-dose activity change, negative = inhibition; P00811; also: % of control where 0% means no effect
#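 Enzyme, pH 7.0 phosphate. Compound titrations were pre-incubated with AmpC for 15 min at room temperature before nitrocefin (stock 800 uM) addition; product formation was recorded at 480 nm every 20 s for 4 min.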
# Starred values were filed as active, the others as inactive; ? = inconclusive; / = no result given; ! = repeats disagree; [ ] = dose if it differs, or a comment. Only some compounds are listed: those with a hit (about 2.4% of all), similar ones and a draw of the others. Unless noted, calls follow the shape of the full dose curve. Potency is read from the fitted curve at half-maximal effect.
SMILES,Anthrax LT inh,AmpC inh det,SmPrx2 inh,AmpC nodet inh
N#Cc1nc(-c2ccccc2F)oc1NC1CCCCC1,?,11%,>57,4µM*[single pt active]
Cc1ccccc1N1C(=O)c2sc3nc4c(c(=O)n3c2C1=O)CCC4,13µM*,11%,/,-17%
COc1cccc(-n2c(Cc3cc(=O)[nH]c(=O)[nH]3)nnc2SC(C)C)c1,5%,13%,>57,4µM*[single pt active]
O=C(NCc1ccco1)c1ccc(CS(=O)(=O)c2cccc(C(F)(F)F)c2)o1,11%,-1%,>57,26%
CCCCCCNC(=O)C(C#N)c1nc2ccccc2nc1N1CCCC1 (stereo not drawn),?,7%,>57,-4%
COc1ccccc1S(=O)Cc1ccc(C(=O)NCc2ccccc2Cl)o1 (stereo not drawn),?,12%,>57,4µM*[single pt active]
CCCCN1CCCCC1C(=O)Nc1c(C)cc(C)cc1C (stereo not drawn),-8%,-4%,>57,-15%
N[C@@](CC(=O)O)(Cc1ccccc1)C(=O)O,-2%[8 µM],-1%[5.75 µM],>57,-5%[5.75 µM]
CC(C)CCNC(=O)Cn1c(NCCC(C)C)nc2c1c(=O)n(C)c(=O)n2C,-2%,14%,>57,2.5µM*[single pt active]
Cc1sc2ncnc(Sc3nnnn3-c3ccccc3)c2c1C,-2%,-2%,>57,7%
Cc1ccc2oc(=O)c3cc(C(=O)NCc4ccco4)sc3c2c1,?,10%,>57,4µM*[single pt active]
Oc1ccc(CNc2ccccc2)c2cccnc12,5%,20%,15*,13µM*[single pt active]
CCCCCCCC/C=C\CCCCCCCC(=O)NCCc1ccc(O)c(O)c1,?,-8%,>57,10µM*
COc1ccc(OC)c(CN2C(=O)c3ccccc3C2C(=O)NCc2cccnc2)c1 (stereo not drawn),1%,11%,>57,4µM*[single pt active]
CO/N=C(\C(=O)N[C@@H]1C(=O)N2C(C(=O)O)=C(COC(N)=O)CS[C@@H]12)c1ccco1,?,0.079µM*,>57,0.04µM*
O=C(Cc1ccccc1)Nc1nc2ccccc2[nH]1,-7%,-5%,>57,-17%
O=C1c2ccccc2C(Nc2cccnc2)N1Cc1ccc2c(c1)OCO2 (stereo not drawn),0%,13%,>57,3.2µM*[single pt active]
O=c1c2ccccc2ncn1Cc1nc2ccccc2s1,8%,8%,>57,7%
COc1ccccc1S(=O)(=O)Cc1ccc(C(=O)N2CCN(c3ccccc3)CC2)o1,4%,1%,>57,97%
O=c1c2ccccc2sn1-c1ccc(S(=O)(=O)N2CCCC2)cc1,0.13µM*,-5%,>57,-6%
Cc1cccc(NC(=O)C2CCN(S(=O)(=O)c3cccc4nsnc34)CC2)n1,19%,0%,>57,8%
CCN(CC)CCO[C@H]1CC[C@@]2(C)C(=CC[C@@H]3[C@H]2CC[C@]2(C)C(=O)CC[C@H]32)C1,25µM*,-2%,>57,44%
Cc1oc(-c2cccs2)nc1CS(=O)CC(=O)NCCc1ccccc1 (stereo not drawn),-15%,7%,>57,10%
CCN1CCN(CC(=O)n2c3c(c4ccccc42)CC(C)CC3)CC1 (stereo not drawn),-16%,-2%,>57,54%
c1ccc(-c2ccc(N3CC4(CCNCC4)C3)cc2)cc1,13µM*,-3%,>57,82%
SMILES,Anthrax LT inh,AmpC inh det,SmPrx2 inh,AmpC nodet inh
C/C(CCC(=O)OC[C@@H]1O[C@H](C#Cc2ccccc2)C=C[C@@H]1Oc1ccc(C)cc1)=N/O[C@@H](C)CN1CCCCc2nc(C)c(C)cc21,5%[8 µM],/,/,/
O=C(CNS(=O)(=O)c1cccc2nsnc12)NC1CCCCC1,6%,-3%,>57,0%
CS(=O)(=O)c1nc(-c2ccco2)cc(C(F)(F)F)n1,10µM*,13%,>57,-6%
OCC(CO)(CO)N=Cc1cc(Br)ccc1O,-20%,4%,>57,-6%
O=C(c1ccco1)N1CCN(c2ncccn2)CC1,-13%,14%,>57,4µM*[single pt active]
O=C1CC(N2CCC(c3nc4ccccc4[nH]3)CC2)C(=O)N1Cc1ccccc1 (stereo not drawn),0%,-3%,>57,36%
CN=C1N[C@H](c2ccccc2)N(c2ccccc2)S1,25µM*,-3%,>57,10%
CCOC(=O)C1=C(C)Nc2nnnn2C1c1ccc(OC)c(Br)c1 (stereo not drawn),-3%,6%,>57,4µM*[single pt active]
O=C(CC1Sc2ncnn2C1=O)Nc1ccc(Br)cc1 (stereo not drawn),?,11%,>57,5µM*
CC1=NCCc2c1[nH]c1cc(O)ccc21,?,1%,>57,13µM*!
Cc1cc(C)cc(N(CC(=O)N2CCc3ccccc32)S(=O)(=O)c2c(C)noc2C)c1,2µM*,11%,>57,4µM*[single pt active]
Oc1ccc(Nc2nc(N3CCCC3)c3ccccc3n2)cc1,13µM*,30%,>57,?
N#Cc1nc(-c2ccccc2F)oc1NCc1cccc2c1OCO2,11%,-4%,>57,13%
CCN1CCN(Cc2ccc(NC(=O)Nc3ccc(OC)cc3)cc2)CC1,-11%,13%,>57,4µM*[single pt active]
CCOC(=O)C1CCCN(C(=O)Cn2nc(Cc3cccnc3)c3ccccc3c2=O)C1 (stereo not drawn),2%,12%,>57,3.2µM*[single pt active]
O=c1cc(-c2ccc(Cl)cc2)[nH][nH]1,12%,-1%,>57,-5%
COC(=O)c1ccc(C(/C=C/[C@@H](C)C(=O)N[C@H](C)CO)NC(=O)OCc2ccccc2)cc1 (stereo partly drawn),19%,13%,/,90%
Cc1nn(Cc2nc(-c3cccs3)no2)c(C)c1Br,-18%,10%,>57,2.5µM*[single pt active]
N#Cc1c(-c2ccccc2)no[n+]1[O-],-5%,0%,8.7*,3%
COC(=O)c1[nH]c2cc(OC)ccc2c1NC(=O)CCN1CCN(c2cccc(C)c2C)CC1,?,-4%,>57,114%
COc1cccc(C2CC(c3ccccc3Cl)Nc3nc(N)nn32)c1 (stereo not drawn),-8%,-3%,>57,64%
CC(=O)c1cccc(NC(=O)CC2Oc3ccc(C)cc3NC2=O)c1 (stereo not drawn),-5%,8%,>57,4µM*[single pt active]
CC1CCCCN1CCNC(=O)c1cc2c(=O)n(C)c3ccccc3c2n1C (stereo not drawn),2.5µM*,10%,>57,38%
CN1CCN(c2ncnc3ccc(-c4ccccc4C(F)(F)F)cc23)CC1,13µM*,10%,>57,126%
CCC(C)Nc1nc(OCC(F)(F)F)nc(OCC(F)(F)F)n1 (stereo not drawn),-13%,-1%,>57,-4%
SMILES,Anthrax LT inh,AmpC inh det,SmPrx2 inh,AmpC nodet inh
COC(=O)c1cc(-c2ccc(OC)c(OC)c2)n[nH]1,-13%,-3%,>57,3%
CCOC(=O)N1CCN(C(=O)c2cnn3ccccc23)CC1,5%,25%,>57,4µM*[single pt active]
Cc1ccccc1-c1ccc2ncnc(-n3ccnc3)c2c1,5µM*,10%,>57,45%
COc1cccc(-c2nc(NCc3ccccc3)c3ccccc3n2)c1,-33%,8%,>57,-5%
O=C(Nc1ccc(Cl)cc1)N(Cc1cccs1)Cc1cccs1,-21%,2%,/,5µM*
COc1ccccc1-c1nnc(NC(=O)c2ccc(S(=O)(=O)N(C)Cc3ccccc3)cc2)o1,-1%,-2%,>57,27%

# Compound activity from PubChem.
